Experimental findings from PubChem BioAssay are described below.

Active and inactive are the calls of the source.

A short description of test [1]: binders of probe aFSTL3 on microarray, primary screen, stem cell growth factor project, biochemical, small-molecule microarray, fluorescence 635/667 (AID 1064).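 Further: measures binding of the biotinylated anti-FSTL3 antibody to printed compounds.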 To be noted: higher = more signal.
Test [2] can be described thus: binders from COS7 lysate, DM2A8 probe, primary screen, torsin A project, cell lysate, small-molecule microarray, fluorescence 635/667 (AID 1065). To be noted: higher = more signal, COS7 lysate expressing mutant human TOR1A.
A short description of test [3]: binders of probe aFGF2 on microarray, primary screen, stem cell growth factor project, biochemical, small-molecule microarray, fluorescence 635/667 (AID 1067).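 Further: measures binding of biotinylated aFGF2 protein to printed compounds on slides; z-score merges feature fluorescence and signal-to-noise across triplicate slides.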 To be noted: higher = more signal.
Test [4] can be described thus: binders of probe aFGF10 on microarray, primary screen, stem cell growth factor project, biochemical, small-molecule microarray, fluorescence 635/667 (AID 1071).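 Further: score merges 667 nm spot intensity and signal to noise from triplicate slides.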 Conditions: higher = more signal.
For test [5], the target named is Neurogenic locus notch homolog protein 2 (Homo sapiens) (UniProt Q04721). In words: Notch2 binders on small-molecule microarrays, primary screen, biochemical, small-molecule microarray, 635 nm fluorescence, stem cell growth factors (AID 1073). To be noted: Notch2 binding, higher = more signal.
Test [6] has as its target Pro-neuregulin-1, membrane-bound isoform (Homo sapiens) (UniProt Q02297). As to the kind of experiment: NRG1 binders on small-molecule microarrays, primary screen, psychiatric disease protein project, biochemical, small-molecule microarray, fluorescence 635/667 (AID 1075).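 Further: score combines 667 nm spot fluorescence with signal to noise.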 Conditions: NRG1 binding, 635 nm fluorescence, higher = more signal.
The test system of test [7] is Neuregulin-1 EGF-like domain. As to the kind of experiment: binders of neuregulin-1 EGF-like domain, primary screen, biochemical, small-molecule microarray, 635 nm fluorescence (AID 1081).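 Further: binding of the protein to compounds printed on small-molecule microarray slides.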 Conditions: small-molecule microarray binding, higher = more signal.
Test [8] is described as follows: FRG1 promoter luciferase signal modulators, primary screen, FRG1 inhibition for FSHD, cell-based, C2C12 myotubes, firefly/Renilla luciferase, luminescence (AID 1084). Conditions: higher = more signal, called active from +8 up or from −8 down.
A short description of test [9]: binders of probe aFST on microarray, primary screen, stem cell growth factor project, biochemical, small-molecule microarray, fluorescence 635/667 (AID 1086).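 Further: score merges 667 nm fluorescence with signal-to-noise of each printed compound spot.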 To be noted: higher = more signal.
Test [10] can be described thus: binders of probe aHhip on microarray, primary screen, stem cell growth factor project, biochemical, small-molecule microarray, fluorescence 635/667 (AID 1087).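 Further: score merges spot fluorescence at 667nm with spot signal to noise ratio.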 To be noted: higher = more signal.

Pro-neuregulin-1, membrane-bound isoform (Homo sapiens), sequence (Q02297 whole entry, looked up, the tested form may be a part, canonical isoform): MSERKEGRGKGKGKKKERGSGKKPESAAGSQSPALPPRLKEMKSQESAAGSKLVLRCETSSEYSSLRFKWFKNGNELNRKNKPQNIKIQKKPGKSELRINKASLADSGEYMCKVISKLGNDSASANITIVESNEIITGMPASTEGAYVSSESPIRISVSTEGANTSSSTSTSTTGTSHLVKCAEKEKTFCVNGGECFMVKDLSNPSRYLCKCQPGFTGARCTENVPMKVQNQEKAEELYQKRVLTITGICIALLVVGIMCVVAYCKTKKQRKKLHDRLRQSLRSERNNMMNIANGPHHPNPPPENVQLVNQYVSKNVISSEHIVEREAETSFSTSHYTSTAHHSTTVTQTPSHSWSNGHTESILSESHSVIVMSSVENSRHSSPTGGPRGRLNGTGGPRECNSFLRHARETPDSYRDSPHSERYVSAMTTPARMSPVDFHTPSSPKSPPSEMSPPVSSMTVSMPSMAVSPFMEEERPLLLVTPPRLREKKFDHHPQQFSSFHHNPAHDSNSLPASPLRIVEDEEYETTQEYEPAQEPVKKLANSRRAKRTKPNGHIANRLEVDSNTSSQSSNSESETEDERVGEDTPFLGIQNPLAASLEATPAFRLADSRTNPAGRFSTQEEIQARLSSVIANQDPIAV
Neurogenic locus notch homolog protein 2 (Homo sapiens), sequence (Q04721 whole entry, looked up, canonical isoform): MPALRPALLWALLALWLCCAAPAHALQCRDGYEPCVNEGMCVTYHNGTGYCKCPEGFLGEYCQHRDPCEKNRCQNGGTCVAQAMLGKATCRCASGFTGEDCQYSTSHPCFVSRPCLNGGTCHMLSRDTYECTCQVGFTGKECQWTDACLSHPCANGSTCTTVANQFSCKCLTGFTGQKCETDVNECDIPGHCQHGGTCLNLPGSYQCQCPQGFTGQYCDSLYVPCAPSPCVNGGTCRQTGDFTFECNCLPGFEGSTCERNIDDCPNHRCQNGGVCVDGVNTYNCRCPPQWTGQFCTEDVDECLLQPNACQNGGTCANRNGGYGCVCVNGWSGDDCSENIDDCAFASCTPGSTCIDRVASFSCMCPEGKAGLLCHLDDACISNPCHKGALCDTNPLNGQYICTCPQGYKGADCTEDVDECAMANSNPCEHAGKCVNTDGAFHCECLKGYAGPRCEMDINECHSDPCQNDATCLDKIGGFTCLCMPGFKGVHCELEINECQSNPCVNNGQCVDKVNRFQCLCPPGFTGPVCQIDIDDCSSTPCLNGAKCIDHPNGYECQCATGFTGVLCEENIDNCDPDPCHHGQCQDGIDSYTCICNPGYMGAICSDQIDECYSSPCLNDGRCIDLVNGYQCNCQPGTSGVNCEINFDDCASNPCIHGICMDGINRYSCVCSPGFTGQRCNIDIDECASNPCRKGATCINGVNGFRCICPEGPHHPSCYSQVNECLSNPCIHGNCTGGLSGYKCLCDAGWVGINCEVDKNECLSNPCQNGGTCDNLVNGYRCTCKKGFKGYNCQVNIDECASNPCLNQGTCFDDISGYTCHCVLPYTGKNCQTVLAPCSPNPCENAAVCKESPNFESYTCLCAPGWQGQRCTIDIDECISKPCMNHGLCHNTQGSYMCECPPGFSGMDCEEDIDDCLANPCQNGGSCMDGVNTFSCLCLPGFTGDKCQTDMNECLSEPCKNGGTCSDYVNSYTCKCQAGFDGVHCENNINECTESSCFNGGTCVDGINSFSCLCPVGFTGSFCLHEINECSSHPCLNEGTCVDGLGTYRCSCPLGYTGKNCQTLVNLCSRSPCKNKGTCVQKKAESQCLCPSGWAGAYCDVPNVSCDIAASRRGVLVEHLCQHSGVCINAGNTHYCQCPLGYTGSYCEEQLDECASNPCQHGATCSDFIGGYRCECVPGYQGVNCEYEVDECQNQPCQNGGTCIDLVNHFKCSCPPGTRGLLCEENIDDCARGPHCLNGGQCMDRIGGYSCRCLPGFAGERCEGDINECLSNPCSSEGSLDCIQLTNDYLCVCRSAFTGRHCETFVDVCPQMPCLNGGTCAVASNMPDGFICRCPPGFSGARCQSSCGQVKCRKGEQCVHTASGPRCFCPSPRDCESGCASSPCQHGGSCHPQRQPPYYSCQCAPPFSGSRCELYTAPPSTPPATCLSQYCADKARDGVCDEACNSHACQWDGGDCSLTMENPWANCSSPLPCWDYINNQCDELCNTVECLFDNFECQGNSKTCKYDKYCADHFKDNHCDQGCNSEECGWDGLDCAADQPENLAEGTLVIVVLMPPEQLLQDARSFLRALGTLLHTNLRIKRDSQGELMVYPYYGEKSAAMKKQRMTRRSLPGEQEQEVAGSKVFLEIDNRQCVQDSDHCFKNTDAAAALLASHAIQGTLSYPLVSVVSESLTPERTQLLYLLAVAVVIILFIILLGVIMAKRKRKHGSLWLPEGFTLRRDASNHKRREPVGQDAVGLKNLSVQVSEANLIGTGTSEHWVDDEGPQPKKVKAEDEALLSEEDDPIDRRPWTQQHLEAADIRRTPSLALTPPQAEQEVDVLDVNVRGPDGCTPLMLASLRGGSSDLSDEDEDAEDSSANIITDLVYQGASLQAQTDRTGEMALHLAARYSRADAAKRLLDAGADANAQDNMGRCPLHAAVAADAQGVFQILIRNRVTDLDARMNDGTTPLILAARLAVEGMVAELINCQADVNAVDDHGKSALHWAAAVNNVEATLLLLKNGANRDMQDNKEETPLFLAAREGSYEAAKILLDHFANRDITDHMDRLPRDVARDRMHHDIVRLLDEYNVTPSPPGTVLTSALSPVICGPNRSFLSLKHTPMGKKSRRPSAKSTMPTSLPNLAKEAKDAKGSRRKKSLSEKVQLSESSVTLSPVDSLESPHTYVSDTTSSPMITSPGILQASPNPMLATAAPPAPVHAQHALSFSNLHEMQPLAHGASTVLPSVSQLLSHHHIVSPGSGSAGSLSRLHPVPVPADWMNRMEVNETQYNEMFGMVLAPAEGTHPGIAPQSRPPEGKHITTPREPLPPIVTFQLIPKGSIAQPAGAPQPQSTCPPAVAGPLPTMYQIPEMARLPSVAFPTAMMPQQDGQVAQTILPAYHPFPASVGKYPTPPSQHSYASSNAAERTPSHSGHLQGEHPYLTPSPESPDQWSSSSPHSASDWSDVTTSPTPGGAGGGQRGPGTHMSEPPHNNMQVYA

Consider `COC(=O)[C@@]1(Cc2ccc(OC)cc2)[C@H]2c3cc(C(=O)N(C)C)n(Cc4ccc(Cl)c(C(F)(F)F)c4)c3C[C@H]2CN1C(=O)c1ccccc1`, for which the composite z-score in test [1] was found to be 1.33; in test [2] it was 0.218; in test [3] it was 0.262; in test [4] it was 0.473; in test [5], 1.47; in test [6], 1.39. The composite z-score was found to be 1.03 in test [7], 1.73 in [9] and 1.71 in test [10]. For the same compound, the z-score in [8] is 0.282 (inactive).
Regarding `O=C1OCCC/C=C\[C@H]2OC34C=CCN(CCN5CCOCC5)C(=O)[C@H]3N(CCCCCCO)C(=O)[C@@H]4C12` (stereo not given in full), the composite z-score in test [1] was 0.0814; in test [2], 2.31; in test [3], -0.171; in test [4] it was -0.291; in [5], -0.0784; in [6] it was 1.91. In addition, the values for the composite z-score in [7], in test [9] and in [10] were 1.17, -0.151 and -0.0994, respectively. In addition, the z-score in test [8] was -1.05 (inactive).
Regarding `COc1ccc([Si](C)(C)[C@H]2[C@H](CCn3cc([C@H](O)c4ccccc4)nn3)O[C@@]3(C(=O)N(Cc4ccc(N5C(=O)c6cccc7cccc5c67)cc4)c4ccccc43)[C@@H]2C)cc1`, the composite z-score was 0.193 in test [1]; -0.241 in [2]; -0.159 in test [3]; 0.595 in test [4]; -0.715 in [5]; 0.45 in test [6]. Besides, the composite z-score in [7] is 1.1; in test [9], -0.403; in test [10], -0.0994. Besides, the z-score in test [8] is -3.35 (inactive).
Consider `C=CCC(OC(C)=O)[C@@H]1[C@@H](N(Cc2cc3ccccc3o2)C(=O)Cc2ccc(F)cc2)c2cc(OCCCO)ccc2N1C(=O)c1ccc2ccccc2c1` (stereo not given in full), for which the composite z-score was -0.0245 in test [1]; -0.186 in test [2]; -0.116 in test [3]; -0.121 in [4]; -0.367 in test [5]; -0.32 in [6]. The values for the composite z-score in test [7], in test [9] and in test [10] were -0.432, 0.45 and -0.0994, respectively. For the same compound, in [8], the z-score is -1.92 (inactive).
For `COc1ccc(NC(=O)O[C@H]2[C@H](OC(=O)Nc3ccccc3)[C@@H](OC(=O)Nc3ccccc3)[C@@H](OC)O[C@@H]2CO)cc1`, the composite z-score was -0.279 in [1]; 0.672 in test [2]; -0.017 in test [3]; 1.27 in [4]; 0.754 in test [5]; 1.6 in test [6]. Besides, the results for the composite z-score in test [7], in [9] and in [10] were 1.26, 0.23 and -0.0618, respectively. For the same compound, the z-score in test [8] is 0.329 (inactive).
`C=C(C)[C@@H]1CC=C(C(O)C2C=CC3C(=O)N(c4ccccc4)C(=O)C3N2Nc2ccccc2F)CC1` (stereo not given in full): the composite z-score turned out to be 0.264 in [1]; 0.0754 in test [2]; 0.195 in test [3]; 0.825 in test [4]; 1.63 in [5]; 1.94 in test [6]. For the same compound, the figures for the composite z-score in test [7], in test [9] and in test [10] were 1.22, 1.84 and 0.18, respectively. Also, the z-score in test [8] is -1.51 (inactive).
Regarding `COc1cc2c(cc1O)C(C)N(Cc1ccc([N+](=O)[O-])o1)CC2` (stereo not given), the composite z-score in test [1] is 0.182; in test [2], 0.731; in test [3], -0.0138; in test [4], 1.15; in test [5] it was 1.3; in test [6], 1.53. Further, the composite z-score in test [7] was found to be 1.08; in test [9], 0.401; in test [10], 0.28. Besides, the z-score in test [8] is 0.11 (inactive).
Turning to `O=C(NCCCCCNC(=O)/C(Cc1ccccc1)=N/O)OCc1ccccc1`, the composite z-score is -0.51 in test [1]; 0.148 in test [2]; -0.25 in test [3]; 0.293 in test [4]; 0.421 in test [5]; -0.181 in test [6]. Further, the figures for the composite z-score in test [7], in [9] and in [10] were -0.422, 0.152 and -0.409, respectively. Also, the z-score in [8] was -0.213 (inactive).
In the case of `CN(C)C(=O)[C@]1(CCS(=O)(=O)c2ccccc2)N=C(c2ccc(OCCCO)cc2)O[C@@H]1c1ccccc1N=[N+]=[N-]`, the composite z-score came out at 0.169 in test [1]; 1.13 in [2]; 0.15 in test [3]; 1.16 in test [4]; 1.59 in test [5]; 1.27 in test [6]. Besides, the composite z-score in test [7] was 1.4; in test [9] it was 1.84; in test [10] it was 0.155. For the same compound, in [8], the z-score was 2.79 (inactive).
For `CO[C@]12C=C(Br)[C@@H](C[C@@H]1c1cccc(C)c1)[C@@]1(CO1)C2=O`, the composite z-score is -0.233 in [1]; 0.0322 in test [2]; -0.0718 in test [3]; 0.211 in test [4]; -0.217 in test [5]; 0.518 in [6]. The composite z-score in [7] is 0.0046; in test [9], -0.221; in [10], -0.0708. The z-score in [8] was 1.22 (inactive).
Turning to `COc1ccc([Si](C)(C)[C@@H]2[C@@H](CC(=O)N3Cc4ccccc4C[C@H]3CO)O[C@]3(C(=O)N(Cc4cccc(N5C(=O)c6cccc7cccc5c67)c4)c4ccccc43)[C@H]2C)cc1`, the composite z-score in [1] was -0.345; in [2], 0.822; in test [3], -0.0111; in [4], 0.659; in test [5], 0.973; in test [6] it was 0.828. Also, the composite z-score in test [7] was found to be 1.04; in [9], 0.593; in test [10], 0.0505. The z-score in [8] is -1.51 (inactive).
Take `CN(C)C(=O)C1N=C(c2ccc(OCCCO)cc2)N(c2ccccc2)O1` (stereo not given): the composite z-score in test [1] is -0.135; in test [2], 0.18; in [3], 0.0097; in test [4], 0.929; in [5] it was 1.19; in test [6], 0.869. The figures for the composite z-score in [7], in test [9] and in test [10] were 1.39, 0.514 and 0.107, respectively. Moreover, the z-score in test [8] was 4.85 (inactive).
Regarding `C=C(/C(=C/C[C@@H](OC(C)=O)c1cccc(OCCO)c1)c1cc(C(=O)OC)ccc1OC)C(C)C`, the composite z-score was -0.367 in [1]; 1.11 in test [2]; -0.0799 in [3]; 0.451 in test [4]; -0.114 in test [5]; -0.202 in test [6]. Further, the composite z-score in test [7] was 0.938; in test [9] it was 0.313; in [10], 0.0373. The z-score in test [8] was 0.608 (inactive).
As for `CC(C)[Si](C#C[Si](C(C)C)(C(C)C)C(C)C)(O[C@H](C)c1cn([C@H](CO)Cc2ccccc2)nn1)C(C)C`, the composite z-score in test [1] is -0.311; in test [2] it was 0.585; in test [3], -0.116; in test [4], 0.215; in [5], 0.203; in test [6], 0.183. For the same compound, the composite z-score in [7] was 0.432; in test [9], 0.513; in [10], -0.111. Further, the z-score in test [8] was -1.06 (inactive).
